What follows are compounds tested on EPHA3. Settings: concentration: 1 μM,replicates: in singlicate; n = 1.
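Note: KINOMEscan kinase panel screen.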

SMILES | %Inh [%]
CS(=O)c1ccc(-c2coc3ccc(-c4n[nH]c(=O)o4)cc23)cc1 (centres unmarked) | 0
Cc1ccc(Nc2ccnc(Nc3ccc4c(c3)CS(=O)(=O)C4)n2)cc1O.Cl [GW579362] | 78
CS(=O)(=O)Nc1ccc(-c2ccnc3[nH]ccc23)cc1 [GSK993273] | 0
COc1cc(Nc2nccc(N3CCC(NC(=O)c4cccc(C#N)c4)C3)n2)cc(OC)c1OC (centres unmarked) [GSK1379751] | 0
O=c1[nH]cc(-c2ccc(O)cc2)c2sc(-c3ccncc3)cc12 [GSK1033723] | 0
COc1cccc(CNC(=O)NC2CCN(c3ccnc(Nc4cc(OC)c(OC)c(OC)c4)n3)C2)c1 (centres unmarked) [GSK1379765] | 0
O=C1NCCc2[nH]c(-c3ccncc3)cc21 | 0
O=C(Nc1ccc(Oc2ccc3nc(NC(=O)C4CC4)cn3n2)c(F)c1)c1cccn(-c2ccccc2)c1=O | 0
COC(=O)c1cccc(NC(=O)NC2CCN(c3ccnc(NCc4ccc(F)cc4)n3)CC2)c1 [GSK1379860] | 0
Nc1nccc(-c2ccc3c(N)n[nH]c3c2)n1 [GSK1034945] | 0
CC(C(=O)NC1CCN(c2ccnc(Nc3ccc(F)cc3)n2)C1)c1ccc(Cl)cc1 (centres unmarked) [GSK1379713] | 0
Cc1ccc(C(=O)Nc2ccc(Oc3ccc4nc(NC(=O)C5CC5)cn4c3)c(F)c2)c(=O)n1-c1ccccc1 | 49
OCCn1cc(-c2cnc3nnn(Cc4ccc5ncccc5c4)c3n2)cn1 | 0
CN1CCN(CCNc2nc3cc(Oc4ccc(NC(=O)Nc5cc(C(F)(F)F)ccc5F)cc4)ccc3[nH]2)CC1.Cl.Cl [GW768504] | 0
CCn1c(-c2nonc2N)nc2cncc(CNC3CCNCC3)c21.Cl [SB-747651] | 0
FC(F)(F)c1cc(Br)cc(Nc2nccc(-c3cnn4ncccc34)n2)c1 [GW810578] | 7
Cn1ccc2ncnc(Oc3ccc(NC(=O)Nc4cncc(C(F)(F)F)c4)c(Cl)c3)c21 | 92.5
O=C(Nc1n[nH]c2cc(-c3ccco3)ccc12)C1CC1 [SB-737447] | 19
CN(c1ccc2c(c1)nc(NCc1ccc(F)cc1)n2C)c1ccnc(Nc2ccc(CS(C)(=O)=O)cc2)n1.Cl [GW813244] | 5

SMILES | %Inh [%]
COc1cccc(OC)c1C(=O)Nc1cccc(-c2nn3ccccc3c2-c2ccnc(Nc3cccc(F)c3)n2)c1 [GSK361065] | 0
CCN1CCN(CCCC(=O)Nc2n[nH]c3nc(-c4ccc(O)cc4)c(Br)cc23)CC1 [SB-731579] | 6
Cn1cc(-c2cccc3c(N)c(C(N)=O)nnc23)cn1 | 24
O=C(Nc1cccc(C(F)(F)F)c1)c1cccc(Oc2ccc3nccn3n2)c1 | 11
Cn1ccc2ncnc(Oc3ccc(NC(=O)Nc4cnn(C(C)(C)C)c4)c(Cl)c3)c21 | 54
COc1ccc(Nc2nccc(N3CCC(NC(=O)c4cccc(C#N)c4)C3)n2)cc1 (centres unmarked) [GSK1379730] | 0
CC(C)S(=O)(=O)N1CCN(Cc2ccc3c(c2)nc(NC(=O)c2ccsc2)n3C[C@H](O)c2ccccc2)CC1 [GW635815] | 11
Cn1ccc2ncnc(Oc3ccc(NC(=O)Nc4cccc(C(F)(F)F)c4)c(F)c3)c21 | 58
Cc1ccc2c(-c3ccnc(Nc4ccc(C(F)(F)F)cc4)n3)cnn2n1 [GW819776] | 0
c1ccc(Oc2ccc(Nc3ccnc4ccc(-c5ccccn5)cc34)cc2)cc1 [GW407034] | 0
COc1cc2ncn(-c3cc(OCC4CCCCC4)c(C(N)=O)s3)c2cc1OC [GSK204559] | 14
Cl.Nc1n[nH]c2cc(-c3ccccn3)ccc12 [GSK2189892] | 0
CNC(=O)c1ccccc1Nc1nc(Nc2cccc(CS(C)(=O)=O)c2)ncc1C.O=CO [GSK1520489] | 91.8
CN1CCN(CCCNc2nccc(-c3c(-c4ccc(F)cc4)nn4cc(C(N)=O)ccc34)n2)CC1 [GW622475] | 31
CC(C)c1nc(-c2cccc(NS(=O)(=O)c3ccccc3)c2)c(-c2ccnc(Nc3ccc4c(c3)CN(C)CC4)n2)s1 [GSK1649598] | 44
COc1cccc(C2=C(Nc3cccc(Cl)c3)C(=O)NC2=O)c1 [SB-341556] | 0
Cl.Cl.NC[C@H](CC1CCCCC1)NC(=O)c1ccc(-c2ccnc3[nH]ccc23)s1 [GSK1581428] | 17
Cn1ccc2ncnc(Oc3ccc(NC(=O)Nc4cc(C(C)(C)C)on4)c(Cl)c3)c21 | 93.4

The compounds below were run on EPHA4. Settings: concentration: 1 μM,replicates: in singlicate; n = 1.

SMILES | %Inh [%]
CS(=O)c1ccc(-c2coc3ccc(-c4n[nH]c(=O)o4)cc23)cc1 (centres unmarked) | 0
Cc1ccc(Nc2ccnc(Nc3ccc4c(c3)CS(=O)(=O)C4)n2)cc1O.Cl [GW579362] | 53
CS(=O)(=O)Nc1ccc(-c2ccnc3[nH]ccc23)cc1 [GSK993273] | 20
COc1cc(Nc2nccc(N3CCC(NC(=O)c4cccc(C#N)c4)C3)n2)cc(OC)c1OC (centres unmarked) [GSK1379751] | 4
O=c1[nH]cc(-c2ccc(O)cc2)c2sc(-c3ccncc3)cc12 [GSK1033723] | 10
COc1cccc(CNC(=O)NC2CCN(c3ccnc(Nc4cc(OC)c(OC)c(OC)c4)n3)C2)c1 (centres unmarked) [GSK1379765] | 3
O=C1NCCc2[nH]c(-c3ccncc3)cc21 | 30
O=C(Nc1ccc(Oc2ccc3nc(NC(=O)C4CC4)cn3n2)c(F)c1)c1cccn(-c2ccccc2)c1=O | 26
COC(=O)c1cccc(NC(=O)NC2CCN(c3ccnc(NCc4ccc(F)cc4)n3)CC2)c1 [GSK1379860] | 6
Nc1nccc(-c2ccc3c(N)n[nH]c3c2)n1 [GSK1034945] | 0
CC(C(=O)NC1CCN(c2ccnc(Nc3ccc(F)cc3)n2)C1)c1ccc(Cl)cc1 (centres unmarked) [GSK1379713] | 0
Cc1ccc(C(=O)Nc2ccc(Oc3ccc4nc(NC(=O)C5CC5)cn4c3)c(F)c2)c(=O)n1-c1ccccc1 | 90.1
OCCn1cc(-c2cnc3nnn(Cc4ccc5ncccc5c4)c3n2)cn1 | 0
CN1CCN(CCNc2nc3cc(Oc4ccc(NC(=O)Nc5cc(C(F)(F)F)ccc5F)cc4)ccc3[nH]2)CC1.Cl.Cl [GW768504] | 28
CCn1c(-c2nonc2N)nc2cncc(CNC3CCNCC3)c21.Cl [SB-747651] | 9
FC(F)(F)c1cc(Br)cc(Nc2nccc(-c3cnn4ncccc34)n2)c1 [GW810578] | 15
Cn1ccc2ncnc(Oc3ccc(NC(=O)Nc4cncc(C(F)(F)F)c4)c(Cl)c3)c21 | 57
O=C(Nc1n[nH]c2cc(-c3ccco3)ccc12)C1CC1 [SB-737447] | 0
CN(c1ccc2c(c1)nc(NCc1ccc(F)cc1)n2C)c1ccnc(Nc2ccc(CS(C)(=O)=O)cc2)n1.Cl [GW813244] | 20

SMILES | %Inh [%]
COc1cccc(OC)c1C(=O)Nc1cccc(-c2nn3ccccc3c2-c2ccnc(Nc3cccc(F)c3)n2)c1 [GSK361065] | 0
CCN1CCN(CCCC(=O)Nc2n[nH]c3nc(-c4ccc(O)cc4)c(Br)cc23)CC1 [SB-731579] | 0
Cn1cc(-c2cccc3c(N)c(C(N)=O)nnc23)cn1 | 0
O=C(Nc1cccc(C(F)(F)F)c1)c1cccc(Oc2ccc3nccn3n2)c1 | 17
Cn1ccc2ncnc(Oc3ccc(NC(=O)Nc4cnn(C(C)(C)C)c4)c(Cl)c3)c21 | 23
COc1ccc(Nc2nccc(N3CCC(NC(=O)c4cccc(C#N)c4)C3)n2)cc1 (centres unmarked) [GSK1379730] | 0
CC(C)S(=O)(=O)N1CCN(Cc2ccc3c(c2)nc(NC(=O)c2ccsc2)n3C[C@H](O)c2ccccc2)CC1 [GW635815] | 15
Cn1ccc2ncnc(Oc3ccc(NC(=O)Nc4cccc(C(F)(F)F)c4)c(F)c3)c21 | 85
Cc1ccc2c(-c3ccnc(Nc4ccc(C(F)(F)F)cc4)n3)cnn2n1 [GW819776] | 8
c1ccc(Oc2ccc(Nc3ccnc4ccc(-c5ccccn5)cc34)cc2)cc1 [GW407034] | 7
COc1cc2ncn(-c3cc(OCC4CCCCC4)c(C(N)=O)s3)c2cc1OC [GSK204559] | 10
Cl.Nc1n[nH]c2cc(-c3ccccn3)ccc12 [GSK2189892] | 1
CNC(=O)c1ccccc1Nc1nc(Nc2cccc(CS(C)(=O)=O)c2)ncc1C.O=CO [GSK1520489] | 88
CN1CCN(CCCNc2nccc(-c3c(-c4ccc(F)cc4)nn4cc(C(N)=O)ccc34)n2)CC1 [GW622475] | 0
CC(C)c1nc(-c2cccc(NS(=O)(=O)c3ccccc3)c2)c(-c2ccnc(Nc3ccc4c(c3)CN(C)CC4)n2)s1 [GSK1649598] | 21
COc1cccc(C2=C(Nc3cccc(Cl)c3)C(=O)NC2=O)c1 [SB-341556] | 23
Cl.Cl.NC[C@H](CC1CCCCC1)NC(=O)c1ccc(-c2ccnc3[nH]ccc23)s1 [GSK1581428] | 5
Cn1ccc2ncnc(Oc3ccc(NC(=O)Nc4cc(C(C)(C)C)on4)c(Cl)c3)c21 | 68
